Test results as given in the supplement of paper PMC3334620.
In all, about 33,000 sequences were measured (“E-score (-0.5 to 0.5)”: median about -0.013, highest 2% from about 0.3 on). For the sample, the highest values were picked, then their nearest neighbours and some sequences at random.

biological target: T1, Msn1 (UniProt P22148); test: PBM E-score (8-mer binding enrichment) (E-score (-0.5 to 0.5)); higher = stronger / more preferred TF binding; settings: protein concentration: 200 nM; construct: GST-full length
T1 sequence: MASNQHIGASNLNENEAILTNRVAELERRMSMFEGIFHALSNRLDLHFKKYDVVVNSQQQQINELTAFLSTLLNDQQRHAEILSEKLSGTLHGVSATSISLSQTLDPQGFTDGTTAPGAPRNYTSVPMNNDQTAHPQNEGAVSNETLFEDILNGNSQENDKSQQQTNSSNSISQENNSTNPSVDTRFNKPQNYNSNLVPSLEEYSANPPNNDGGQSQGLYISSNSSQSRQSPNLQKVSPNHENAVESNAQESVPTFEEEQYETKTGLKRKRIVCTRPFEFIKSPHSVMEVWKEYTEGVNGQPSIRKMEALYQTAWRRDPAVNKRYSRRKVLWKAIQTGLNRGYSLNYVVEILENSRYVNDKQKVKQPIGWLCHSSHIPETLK
Experimental: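 Universal 'all 10-mer' protein binding microarrays (Agilent AMADID 015681) probed with GST-tagged S. cerevisiae TFs (full-length or DBD) made by in vitro transcription/translation (PURExpress), about 100-200 nM. Bound TF was detected with fluorescent anti-GST. Each ungapped 8-mer (which stands for itself and its reverse complement) is scored by the PBM enrichment score (E-score), a modified Wilcoxon-Mann-Whitney statistic from -0.5 to +0.5, computed with the Universal PBM Analysis Suite. Scale: above 0.35 generally sequence-specific binding.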

Point of comparison: AATGCGTG, “PBM E-score” value 0.0114. Against it:
- ATAGATCC — lower, -0.0574
- AATTTCAG — higher, 0.127
- ACGTGCTA — lower, -0.167
- GATCCTTA — lower, -0.107
- AGCAATTG — lower, 0.00301
- ATTCGGCC — higher, 0.0205
- CGTTGTTC — higher, 0.0573
- CTTAGAGA — lower, -0.00262
- CACATGAC — lower, -0.0252
- GACATGAC — higher, 0.335
- TACATCTA — higher, 0.105
- GACATCTA — higher, 0.404
- AACATGAC — higher, 0.0901
- CACATCTA — higher, 0.0157
- AGGCACCC — lower, -0.241
- ATCGCTAG — higher, 0.022
- GAGTGGCC — lower, -0.224
- CAGTGTCC — higher, 0.348
- GAGTGTCC — higher, 0.232
- AAGTGTCG — higher, 0.126
- AAGTGTCT — higher, 0.257
- AAGTGTCC — higher, 0.366
- CAGTGTCG — higher, 0.0205
- GCGTGTAC — higher, 0.203
- ACGTGTCG — higher, 0.0594
- GCGTGTCA — higher, 0.136
- ACGTGTCT — higher, 0.16
- CCGTGTCC — higher, 0.413
- ACGTGTCC — higher, 0.455
- CCGTGTCA — higher, 0.121
- GCGTGTCC — higher, 0.431
- CCGTGTCG — lower, 0.00655
- AATCTTCA — higher, 0.211
- GCTGTGCC — lower, 0.00582
- GCGCTATA — lower, -0.036
- GGAGCGAA — higher, 0.0407
- AGGGAGGG — lower, -0.283
- TAGTTTGA — higher, 0.113
- CACCATAG — lower, -0.153
- CTGTGTCA — higher, 0.02
- CGGTGTCA — higher, 0.0418
- ATGTGTCA — higher, 0.217
- ATGTGTCC — higher, 0.438
- ATGTGTCG — higher, 0.194
- CTGTGTAC — higher, 0.197
- AGGTGTCC — higher, 0.263
- CTGTGTCC — higher, 0.439
- CGGTGTCC — higher, 0.304
- CCCGTAAG — lower, -0.117
- CGTTACTC — lower, -0.115
- GCTTTCCC — lower, 0.00071
- AGCTCCTC — lower, -0.315
- GAAACGAA — higher, 0.115
- CCAATTCC — higher, 0.0443
- CCAAAGAG — lower, -0.0341
- CGGTCCTA — lower, -0.185
- GAGTCCTA — higher, 0.0172
- GCGTCCTA — higher, 0.168
- GTGTCCTA — higher, 0.468
- CTGTCCTA — higher, 0.346
- CAGTCCTA — higher, 0.0807
- ACTGGGCC — lower, -0.0731
- CGCTATAC — lower, -0.194
- TCAGTACA — higher, 0.319
- ACAGTACA — higher, 0.189
- CTAGTACA — higher, 0.308
- GTAGTACA — higher, 0.167
- CCAGTACA — higher, 0.177
- CTAGTACC — lower, -0.0261
- TAAGAGTA — higher, 0.0785
- GCGGAGCC — lower, -0.139
- GGTTAGAC — higher, 0.076
- CTGTCTCA — higher, 0.087
- AGGTCTCG — lower, -0.156
- GTGTCTCA — higher, 0.286
- ATGTCTCG — higher, 0.333
- ATGTCTCA — higher, 0.446
- ATGTCTCC — higher, 0.302
- ACGGGCGG — lower, -0.141
- ACCCACGG — lower, -0.17
- CAGGTAAC — lower, -0.0911
- GAGCCGCC — lower, -0.217
- CAGCCTAC — lower, -0.125
- ACACGGAA — higher, 0.166
- ACACGGAG — lower, 0.00035
